Eleven compounds from PubChem BioAssay (NCI) can be followed below.

Molecules are shown by their SMILES. This is part of a sample that, as a whole, favours compounds with a hit. Of some 83,000 tested, about 20% had one in any assay.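 A percent growth of 40 corresponds to 60% growth inhibition; 0 means no net growth; -100 means all cells died. Active threshold: below 10.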 A number with no mark means an inactive call. Activity calls are given as the source filed them.

Common to all, as to test: NCI-60 one-dose screen, 48 h (100 = growth as untreated, 0 = no growth, -100 = all killed)
Holding throughout (conditions): 10 µM unless noted

The subject of experiment [1] is NCI-H23 lung.
Experiment [2] relates to NCI-H226 lung.
The subject of experiment [3] is NCI-H322M lung.
For experiment [4], the system named is HOP-62 NSCLC.
The test system of experiment [5] is NCI-H460 lung.
In experiment [6] the test system is HOP-92 NSCLC.
The subject of experiment [7] is NCI-H522 lung.
The subject of experiment [8] is A549/ATCC NSCLC.
The test system of experiment [9] is 786-0 renal.
Experiment [10] concerns COLO 205 colon.

As for `Cc1ncc(C(=O)Nc2ccc(CN3CCN(C)CC3)c(C(F)(F)F)c2)cc1C#Cc1cnc(N)c2ncccc12`, the growth is 38.4% in [1]; 42.6% in [2]; 30.3% in [3]; 20.6% in experiment [4]; 27.1% in [5]; 14.7% in [6]. Moreover, the growth in experiment [7] was 26.2%; in experiment [8], 21.2%; in experiment [9] it was -71.4% (active); in [10] it was 1.6% (active).
Consider `CCCn1cnc2c(c1=N)C(c1ccc(F)cc1)c1sc3c(F)cccc3c1O2` (stereo not given), for which the growth is 70.1% in experiment [1]; 74.7% in experiment [2]; 78.1% in experiment [3]; 52.4% in experiment [4]; 18.7% in experiment [5]; 67.5% in experiment [6]. For the same compound, the growth in experiment [7] is 4.15% (active); in [8], 48.1%; in [9], 40.9%; in [10], 86.4%.
As for `CC(=C(c1ccc(OCCN2CCCCC2)cc1)c1ccc(OCCN2CCCCC2)cc1)c1ccc(Cl)cc1`, the growth in experiment [1] is -82.4% (active); in experiment [2], -73.4% (active); in experiment [3] it was -97.2% (active); in experiment [4], -82% (active); in experiment [5] it was -82.4% (active); in experiment [6] it was -82.9% (active). Further, the growth in experiment [7] is -76.9% (active); in experiment [8], -81.7% (active); in experiment [9] it was -90.9% (active); in [10], -68.2% (active).
For `CC1(C)CC(=O)c2c(nn(-c3ccc(Br)cc3)c2-c2cn(-c3ccccc3)nc2-c2cccnc2)C1`, the growth in experiment [1] was 90.4%; in experiment [2], 98.4%; in experiment [3] it was 93%; in [4] it was 81.3%; in experiment [5], 97.5%; in [6], 87.2%. The growth in experiment [7] was 85.6%; in experiment [8] it was 92.5%; in experiment [9], 100%; in experiment [10] it was 105%.
`COc1cc(C2C(C(=O)OCc3ccccc3)=C(C)NC(C)=C2C(=O)OCc2ccccc2)cc(OC)c1OC`: the growth was 29.3% in [1]; 32.2% in experiment [2]; 58% in [3]; 51% in experiment [4]; 25.6% in experiment [5]; -4.65% (active) in [6]. For the same compound, the growth in experiment [7] was 25%; in experiment [8] it was 23.4%; in experiment [9] it was 25.2%; in [10], -47.7% (active).
Regarding `CC(C)=CCNc1ncnc2c1ncn2C1OC(CO)C(O)C1O` (stereo not given), the growth is -19.3% [1 mM] (active) in experiment [1]; -70.3% [1 mM] (active) in experiment [2]; -4.69% [1 mM] (active) in experiment [3]; -17.3% [1 mM] (active) in experiment [4]; 2.5% [1 mM] (active) in experiment [5]; -77.2% [1 mM] (active) in [6]. Also, the growth in experiment [7] is -54.2% [1 mM] (active); in experiment [8] it was -8.25% [1 mM] (active); in experiment [9] it was -31.4% [1 mM] (active); in experiment [10], -6.05% [1 mM] (active).
On to `C#CCn1cnc2cnc(Nc3cccc(NC(=O)C=C)c3)nc21`, for which the growth in [1] is 95.6% [6.25 µM]; in experiment [2], 78.8% [6.25 µM]; in [3] it was 96.1% [6.25 µM]; in experiment [4], 78.6% [6.25 µM]; in experiment [5], 90.6% [6.25 µM]; in [6] it was 32.6% [6.25 µM]. Moreover, the growth is 71.4% [6.25 µM] in experiment [7], 85.3% [6.25 µM] in [8], 56.8% [6.25 µM] in experiment [9] and 82.2% [6.25 µM] in [10].
Consider `Cc1cccc(Oc2ccc(Nc3ncnc4ccc(NC(=O)CN5CCN(C)CC5)cc34)cc2Cl)c1`, for which the growth in [1] is 69.6%; in experiment [2], 85.2%; in [3] it was 15.1%; in [4] it was 60%; in experiment [5] it was 2.18% (active); in [6] it was 43.1%. In addition, the growth in [7] is 0.619% (active); in experiment [8], 28.4%; in experiment [9], -40.7% (active); in [10] it was -43.4% (active).
For the compound `CN(C)S(=O)(=O)Oc1ccc(-c2sc3cc(OS(=O)(=O)N(C)C)ccc3c2C(=O)c2ccc(OCCN3CCCCC3)cc2)cc1`, the growth in experiment [1] is 74.4%; in experiment [2] it was 64.6%; in experiment [3] it was 87.9%; in experiment [4], 49.8%; in experiment [5] it was 32.2%; in experiment [6] it was 28.5%. The growth in [7] is 39.6%; in experiment [8], 52.7%; in experiment [9], 21.5%; in [10], 36.1%.
On to `C=CC(=O)Nc1ccc(Nc2nccc(-c3ccc(N4CCCC4)c(C#N)c3)n2)cc1`, for which the growth in experiment [1] is 62.1%; in experiment [2] it was 52.7%; in experiment [3] it was 41.2%; in experiment [4], 19.2%; in experiment [5], 0.189% (active); in [6], 60.9%. For the same compound, the growth in [7] was 12.4%; in experiment [8] it was 14.7%; in [9], -67.4% (active); in [10], 7.29% (active).
For the compound `N#CSc1c[nH]c2cccc(/C=C/C(=O)/C=C(O)/C=C/c3cccc4[nH]cc(SC#N)c34)c12`, the growth in experiment [1] is -36.8% (active); in experiment [2] it was -73.1% (active); in [3] it was -47.5% (active); in experiment [4], -32.6% (active); in [5], -22.9% (active); in experiment [6], -72% (active). In addition, the growth in experiment [7] is -68.2% (active); in experiment [8], -69.7% (active); in experiment [9] it was -60.3% (active); in [10] it was -77.7% (active).
